According to the supplement of paper PMC10670038:
Structures can show the parent of a compound that is named as a salt. ± gives the standard deviation of the averaged measurements. The full ranking holds about 2,000 compounds; the median of “relative cell viability vs DMSO, compound + 0.2 uM CuET” is about 1, and the lowest 2% start at about 0.25. This excerpt belongs to a sample that is enriched for the lowest values.

system: TE10; test: relative cell viability vs DMSO, compound + 0.2 uM CuET (fraction); TE10 is an esophageal squamous carcinoma line; higher = less cytotoxic; settings: 2 µM; co-treatment: CuET (bis(diethyldithiocarbamate)copper) 0.2 uM; 48 h
Procedure: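 TE10 ESCC cells (1,000/well, 384-well plates) were treated with Selleck bioactive library compounds at 2 uM combined with 0.2 uM CuET (copper diethyldithiocarbamate) for 48 h. Viability was read by CellTiter-Glo and expressed relative to DMSO wells. Two technical replicates (A, B).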

| Structure (SMILES) | relative cell viability |
| --- | --- |
| O=C1c2ccccc2C(=O)c2c1ccc(O)c2O [Alizarin] | 1.1 ± 0.029 |
| CC(C)(C)C(=O)Nc1ccc2c(c1)C(=O)C(=O)c1ccccc1-2 | 0.026 ± 0.0042 |
| CC(=O)Nc1ccccc1 [Acetanilide] | 1.018 ± 0.0034 |
| COc1ccc(OC)c(C2C(C#N)=C(N)Oc3n[nH]c(-c4ccc5ccccc5c4)c32)c1 (configuration not stated) | 1.06 ± 0.048 |
| CN(c1ccccc1CNc1nc(Nc2ccc3c(c2)CC(=O)N3)ncc1C(F)(F)F)S(C)(=O)=O | 0.709 ± 0.029 |
| Cc1ccc(NC(=O)c2ccc(CN3CCN(C)CC3)cc2)cc1Nc1nccc(-c2cccnc2)n1 [Imatinib (STI571)] | 1.05 ± 0.1 |
| Nc1ccccc1NC(=O)c1ccc(CNC(=O)OCc2cccnc2)cc1 [Entinostat (MS-275)] | 0.321 ± 0.033 |
| Cc1ccc(NC(=O)c2ccc(CN3CCN(C)CC3)cc2)cc1Nc1nccc(-c2cccnc2)n1 [Imatinib Mesylate (STI571)] | 1.43 ± 0.12 |
| Nc1ccccc1NC(=O)c1ccc(CNc2nccc(-c3cccnc3)n2)cc1 [Mocetinostat (MGCD0103)] | 0.249 ± 0.039 |
| O=C1Cc2c([nH]c3ccc(Br)cc23)-c2ncccc2N1 [1-Azakenpaullone] | 1.17 ± 0.11 |
| Cc1ccc(-c2csc(NC(=O)c3ccccc3)n2)c(C)c1 | 1.22 ± 0.19 |
| Cn1c(Nc2ccc(C(F)(F)F)cc2)nc2cc(Oc3ccnc(-c4ncc(C(F)(F)F)[nH]4)c3)ccc21 | 0.847 ± 0.035 |
| CCCc1nc(C)c2c(=O)nc(-c3cc(S(=O)(=O)N4CCN(CC)CC4)ccc3OCC)[nH]n12 [Vardenafil HCl Trihydrate] | 1.1 ± 0.062 |
| O=C(c1ccc(F)cc1)N1CCCC(c2nc(-c3ccc(F)cc3)no2)C1 (configuration not stated) | 1.12 ± 0.22 |
| C=CC(=O)N1CC(=Cc2ccc([N+](=O)[O-])cc2)C(=O)C(=Cc2ccc([N+](=O)[O-])cc2)C1 | 0.126 ± 0.015 |
| CN1C(C(=O)Nc2ccccn2)=C(O)c2ccccc2S1(=O)=O [Piroxicam] | 1.02 ± 0.064 |
| Nc1ccccc1NC(=O)c1cnccn1 | 1.16 ± 0.018 |
| CC(C)Oc1ccc2c(=O)c(-c3ccccc3)coc2c1 [Ipriflavone (Osteofix)] | 0.968 ± 0.056 |
| CCC(=O)OCC(=O)[C@@]1(OC(=O)CC)[C@@H](C)C[C@H]2[C@@H]3CCC4=CC(=O)C=C[C@]4(C)[C@@]3(F)[C@@H](O)C[C@@]21C [Betamethasone Dipropionate] | 1.05 ± 0.052 |
| Cc1ccc(S(=O)(=O)C=CC#N)cc1 | 0.101 ± 0.0039 |
| CC(C)(C)c1ccc(S(=O)(=O)/C=C/C#N)cc1 | 0.107 ± 0.0014 |
| Cc1cc(C)c(-c2csc(NC(=O)c3ccccc3)n2)c(C)c1 | 1.17 ± 0.069 |
| O=C(NO)c1ccc(CC(=O)N(CCO)c2ccccc2)cc1 | 1.056 ± 0.0057 |
| O=C1NC(=NCc2cccs2)S/C1=C\c1ccc2ncccc2c1 | 1.12 ± 0.078 |
| CC(Oc1cc(-c2cnn(C3CCNCC3)c2)cnc1N)c1c(Cl)ccc(F)c1Cl [(S)-crizotinib] | 1.12 ± 0.028 |
| CC(C)(C)C(=O)OCOP(=O)(COCCn1cnc2c(N)ncnc21)OCOC(=O)C(C)(C)C [Adefovir Dipivoxil] | 1.02 ± 0.035 |

| Structure (SMILES) | relative cell viability |
| --- | --- |
| Cc1cc(Nc2cc(CN3CCOCC3)c3nc(C)c(Cc4ccc(Cl)cc4F)n3n2)n[nH]1 | 0.92 ± 0.046 |
| O=C1C(c2c(O)[nH]c3ccccc23)=Nc2ccccc21 [Indirubin] | 0.978 ± 0.15 |
| CC(C)C[C@H](NC(=O)CNC(=O)c1cc(Cl)ccc1Cl)B1OC(=O)CC(CC(=O)O)(C(=O)O)O1 (some centres not stated) | 0.818 ± 0.048 |
| O=C1N=C(O)NC1(c1ccccc1)c1ccccc1 [Phenytoin sodium] | 0.961 ± 0.045 |
| COc1ccc(Cn2ccc3ccc(C(=O)NO)cc32)cc1 | 0.685 ± 0.085 |
| CCN(CC)CCNC(=O)c1ccc(N)cc1 [Procainamide HCl] | 0.957 ± 0.026 |
| CCN(CC)Cc1ccc2cc(COC(=O)Nc3ccc(C(=O)NO)cc3)ccc2c1 [Givinostat (ITF2357)] | 0.192 ± 0.018 |
| C=CC(=O)N1CCN(C(=O)CNc2cc(I)c(Cl)cc2O)CC1 [K-Ras(G12C) inhibitor 12] | 1.06 ± 0.13 |
| C=CC(C)(C)c1cc(C=CC(=O)c2ccc(O)cc2)c(OC)cc1O [Licochalcone A] | 1.008 ± 0.0053 |
| CN1CC[C@@H](c2c(O)cc(O)c3c(=O)cc(-c4ccccc4Cl)oc23)[C@@H]1CO | 0.7 ± 0.044 |
| CNC(=O)c1c(F)cccc1Nc1nc(Nc2cc3c(cc2OC)CCN3C(=O)CN(C)C)nc2[nH]ccc12 | 1.06 ± 0.1 |
| CC1(C)O[C@@H]2C[C@H]3[C@@H]4CCC5=CC(=O)CC[C@]5(C)[C@@]4(F)[C@@H](O)C[C@]3(C)[C@]2(C(=O)CCl)O1 [Halcinonide] | 0.905 ± 0.0084 |
| NC(=O)c1ccc(-c2nc(-c3ccc4c(c3)OCCO4)c(-c3ccccn3)[nH]2)cc1 | 0.996 ± 0.12 |
| CC(C)N(CCC(=O)c1ccc2ccccc2c1)Cc1ccccc1 | 0.1814 ± 0.0002 |
| CC(COc1ccccc1)N(CCCl)Cc1ccccc1 (configuration not stated) [Phenoxybenzamine HCl] | 1.07 ± 0.07 |
| C/C(=C\C(=O)Nc1ccccc1C(=O)O)c1ccc2ccccc2c1 | 1.14 ± 0.058 |
| Cn1cc(-c2ccc3c(c2)CCN3C(=O)Cc2cccc(C(F)(F)F)c2)c2c(N)ncnc21 | 0.897 ± 0.087 |
| CN(C)CCN1C(=O)c2cccc3cc(N)cc(c23)C1=O [Amonafide] | 1.042 ± 0.0065 |
| COc1ccc(C2=NC(c3ccc(Cl)cc3)C(c3ccc(Cl)cc3)N2C(=O)N2CCNC(=O)C2)c(OC(C)C)c1 (configuration not stated) [Nutlin-3a] | 1.149 ± 0.0057 |
| COc1ccc(C2=NC(c3ccc(Cl)cc3)C(c3ccc(Cl)cc3)N2C(=O)N2CCNC(=O)C2)c(OC(C)C)c1 (configuration not stated) [Nutlin-3b] | 1.17 ± 0.094 |
| O=C(Oc1cc(S(=O)(=O)c2ccccc2)ccc1[N+](=O)[O-])c1ccc(Cl)cc1 | 1.04 ± 0.07 |
| Nc1ccc(-c2ccc3ncc4ccc(=O)n(-c5cccc(C(F)(F)F)c5)c4c3c2)cn1 [Torin 2] | 0.569 ± 0.16 |
| COc1cc(-c2cc(-c3ccc(N4CCNCC4)cc3)cnc2C)cc(OC)c1OC | 0.87 ± 0.053 |
| COc1ccc(-c2ccc3ncc4c(c3c2)n(-c2ccc(N3CCNCC3)c(C(F)(F)F)c2)c(=O)n4C)cn1 | 0.104 ± 0.0046 |
| Cc1c(NC(=O)c2ccc(C(C)(C)C)cc2)cccc1-c1cn(C)c(=O)c(Nc2ccc(C(=O)N3CCOCC3)cc2)n1 | 1.04 ± 0.046 |
| Cc1ccccc1C(=O)Nc1ccc(C(=O)N2CCCC(O)c3cc(Cl)ccc32)c(C)c1 (configuration not stated) [Tolvaptan] | 1.05 ± 0.075 |

| Structure (SMILES) | relative cell viability |
| --- | --- |
| CNCc1ccc(-c2[nH]c3cc(F)cc4c3c2CCNC4=O)cc1 | 1.3 ± 0.098 |
| C=C(C)[C@@H]1CC[C@]2(C(=O)O)CC[C@]3(C)[C@H](CC[C@@H]4[C@@]5(C)CC[C@H](O)C(C)(C)[C@@H]5CC[C@]43C)[C@@H]12 [Betulinic acid] | 0.945 ± 0.13 |
| CS(=O)(=O)Nc1ccc([N+](=O)[O-])cc1Oc1ccccc1 [Nimesulide] | 1.08 ± 0.044 |
| O=[N+]([O-])c1ccc2c(c1)S(=O)(=O)C=C2 [Stattic] | 0.204 ± 0.018 |
| CC(C)=CCCC(C)(OC1OC(COC2OCC(O)C(O)C2O)C(O)C(O)C1O)C1CCC2(C)C1C(O)CC1C3(C)CCC(OC4OC(CO)C(O)C(O)C4O)C(C)(C)C3CCC12C (configuration not stated) [Gynostemma Extract] | 1.04 ± 0.076 |
| COC(=O)CCSCc1ccc(-c2onc(C)c2NC(=O)OC(C)c2ccccc2Cl)cc1 (configuration not stated) | 0.919 ± 0.024 |
| CCCCN1CCCCC1C(=O)Nc1c(C)cccc1C (configuration not stated) [Bupivacaine HCl] | 1.03 ± 0.16 |
| CCN=C1N[C@@H]2[C@@H](O)[C@H](O)[C@@H](CO)O[C@@H]2S1 [Thiamet G] | 1.16 ± 0.065 |
| COc1cc(C(=O)NS(=O)(=O)c2ccccc2C)ccc1Cc1cn(C)c2ccc(NC(=O)OC3CCCC3)cc12 [Zafirlukast] | 1.08 ± 0.019 |
| CN1CCc2c(c3ccccc3n2Cc2ccc(C(=O)NO)cc2)C1 [Tubastatin A HCl] | 0.979 ± 0.011 |
| Cn1cc(CNCC2CCN(c3ncc(C(=O)NO)cn3)CC2)c2ccccc21 | 0.171 ± 0.017 |
| CN1CCc2c(c3ccccc3n2Cc2ccc(C(=O)NO)cc2)C1 [Tubastatin A] | 1.375 ± 0.0024 |
| CCCCCCCCCCCCCCCC(=O)OCC(O)C1OC(=O)C(O)=C1O [L-Ascorbyl 6-palmitate] | 1.02 ± 0.04 |
| C[C@@H]1[C@H](O)[C@@H](C)/C=C/C=C/C=C/C=C/C=C/C=C/C=C/[C@H](O[C@@H]2O[C@H](C)[C@@H](O)[C@H](N)[C@@H]2O)C[C@@H]2O[C@](O)(C[C@@H](O)C[C@@H](O)[C@H](O)CC[C@@H](O)C[C@@H](O)CC(=O)O[C@H]1C)C[C@H](O)[C@H]2C(=O)O [Amphotericin B] | 1.13 ± 0.11 |
| COc1c/c(=C2\C=c3ccccc3=N2)[nH]/c1=C\c1[nH]c(C)cc1C [Obatoclax Mesylate (GX15-070)] | 0.354 ± 0.035 |
| Brc1ccc(C2CN3CCSC3=N2)cc1 (single isomer, unassigned; (-)) [(-)-p-Bromotetramisole Oxalate] | 1.33 ± 0.11 |
| Cc1cc(=O)oc2c(C=O)c(O)ccc12 | 1.24 ± 0.086 |
| CN(NC(=O)CC(=O)NN(C)C(=S)c1ccccc1)C(=S)c1ccccc1 [Elesclomol (STA-4783)] | 0.0573 ± 0.0087 |
| O=C(O)c1ccccc1 [Benzoic Acid] | 1.1 ± 0.072 |
| O=C(O)CCNC(=O)c1ccccc1 [Betamipron] | 1.014 ± 0.0048 |
| O=C(Nc1ccc2c(O)cc(S(=O)(=O)O)cc2c1)Nc1ccc2c(O)cc(S(=O)(=O)O)cc2c1 | 1.04 ± 0.058 |
| COc1ccc(Oc2cc(C)c(-c3csc(NC(=O)c4ccncc4)n3)c(C)c2)cc1 | 0.89 ± 0.15 |
| O=C(/C=C/c1ccc(O)c(O)c1)O[C@@H]1C[C@](O)(C(=O)O)C[C@@H](O)[C@H]1O [Chlorogenic Acid] | 1.1 ± 0.11 |
| CC1(C)S[C@@H]2[C@H](NC(=O)[C@H](N)c3ccc(O)cc3)C(=O)N2[C@H]1C(=O)O [Amoxicillin Sodium] | 1.06 ± 0.069 |
| CC1(C)S[C@@H]2[C@H](NC(=O)[C@H](N)c3ccc(O)cc3)C(=O)N2[C@H]1C(=O)O [Amoxicillin] | 0.42 ± 0.49 |
